Reference: PubChem BioAssay
Active and inactive are the calls of the source.

Experiments:
[1] = test system: PRMT1 (protein arginine N-methyltransferase 1); assay: small molecules binding arginine methyltransferase PRMT1 – biochemical, small-molecule microarray, 635 nm fluorescence, primary screen (AID 1088); conditions: higher = more signal;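 note: binding of Prmt1 protein to compounds spotted on small-molecule microarray slides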
[2] = growth effects on S. cerevisiae YJM789 – YJM789 clinical isolate, OD600, 24 h, basal, primary screen (AID 1089); conditions: higher = more signal, called active from +8 up or from −8 down;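 note: growth of clinical yeast isolate S. cerevisiae YJM 789 seeded 1000 cells per well; test concentration not given here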
[3] = S. pombe growth modifiers, basal conditions – strain 972, OD600, 24 h, no modulator, primary screen (AID 1090);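 note: basal condition with compound alone and no growth modifier present; test concentration not given here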; conditions: S. pombe 972 growth, higher = more signal, called active from +8 up or from −8 down
[4] = budding yeast growth modifiers under rapamycin – strain BY4716, OD600, 96 h, primary screen (AID 1091); note: test concentration not given here; conditions: S. cerevisiae BY4716 + rapamycin, higher = more signal, called active from +8 up or from −8 down
[5] = target: Torsin-1A-interacting protein 2 (Homo sapiens) (UniProt Q8NFQ8); assay: small molecules binding lysate-expressed LULL1 – cell lysate, human LULL1 lysate, 635/667 nm fluorescence, primary screen (AID 1092); conditions: small-molecule microarray, hLULL1 lysate binding, 635 nm fluorescence; higher = more signal;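 note: probe is lysate of COS7 cells overexpressing human LULL1; score merges per-feature 667 nm fluorescence with signal-to-noise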
[6] = optical density change of DRC41 E. coli – strain DRC41, OD650, 24 h, E. coli filamentation project, primary screen (AID 1093);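 note: MC1000 strain lacking acrAB efflux and sulA so SOS filamentation is blocked; test concentration not given here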; conditions: E. coli DRC41 growth, higher = more signal, called active from +8 up or from −8 down
[7] = probe aLefty2 binding to arrayed compounds – biochemical, biotinylated probe, 635/667 nm fluorescence, primary screen (AID 1094); conditions: small-molecule microarray, higher = more signal;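 note: score merges spot fluorescence near 667 nm with spot signal-to-noise ratio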
[8] = test system: Noggin (protein binding on small-molecule microarray); assay: small molecules binding Noggin protein – biochemical, 635/667 nm fluorescence, primary screen (AID 1095); conditions: 635 nm fluorescence, higher = more signal;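 note: score merges 667 nm feature fluorescence with signal to noise over triplicate slides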
[9] = target: Neurogenic locus notch homolog protein 3 (Homo sapiens) (UniProt Q9UM47); assay: small molecules binding NOTCH3 protein – biochemical, 635/667 nm fluorescence, primary screen (AID 1096); conditions: small-molecule microarray, 635 nm fluorescence, higher = more signal
[10] = probe aEGFR binding to arrayed compounds – biochemical, biotinylated probe, 635/667 nm fluorescence, primary screen (AID 1097); conditions: small-molecule microarray, higher = more signal;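 note: probe is a biotinylated anti-EGFR antibody binding compounds printed on slides; score combines fluorescence near 667 nm and signal to noise of each spot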
[11] = test system: Plasmodium falciparum Sir2 (PF13_0152, Sir2A); assay: Plasmodium falciparum Sir2A binding compounds – biochemical, small-molecule microarray, 635 nm fluorescence, primary screen (AID 1098); conditions: fluorescence 635 nm, higher = more signal;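 note: score merges spot fluorescence intensity with its signal-to-noise ratio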
[12] = probe aDKK1 binding to arrayed compounds – biochemical, biotinylated probe, 635/667 nm fluorescence, primary screen (AID 1099); conditions: small-molecule microarray, higher = more signal;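 note: score merges 667nm spot fluorescence with signal to noise across triplicate slides; reference of the scale not given here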
[13] = probe aCHRDL2 binding to arrayed compounds – biochemical, biotinylated probe, 635/667 nm fluorescence, primary screen (AID 1100); conditions: small-molecule microarray, higher = more signal
[14] = change in splice reporter luminescence, either direction, cell-based, HEK293, spliceosome inhibition project, primary screen (AID 1101); conditions: HEK293 splicing luciferase reporter, 24 h, higher = more signal, called active from +8 up or from −8 down;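 note: HEK293 cells carrying a splicing-competent luciferase reporter gene; test concentration not given here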
[15] = target: Fibroblast growth factor 10 (Homo sapiens) (UniProt O15520); assay: compounds binding fibroblast growth factor 10 – biochemical, small-molecule microarray, 635 nm fluorescence, primary screen (AID 1102); conditions: FGF10 binding, fluorescence 635 nm, higher = more signal
[16] = test system: glycogen synthase kinase-3 (GSK3A per assay name; protocol says GSK3B); assay: compounds binding glycogen synthase kinase-3 – biochemical, small-molecule microarray, 635 nm fluorescence, GSK3A, primary screen (AID 1103); conditions: fluorescence 635 nm, higher = more signal; note: the record names both GSK3A and GSK3B
[17] = target: Epidermal growth factor receptor (Homo sapiens) (UniProt P00533); assay: compounds binding epidermal growth factor receptor – biochemical, small-molecule microarray, 635 nm fluorescence, primary screen (AID 1104); conditions: EGFR binding, higher = more signal;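 note: score merges 667 nm emission intensity with spot signal to noise over triplicate slides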
[18] = target: Follistatin-related protein 3 (Homo sapiens) (UniProt O95633); assay: compounds binding follistatin-related protein 3 – biochemical, small-molecule microarray, 635 nm fluorescence, primary screen (AID 1105); conditions: FSTL3 binding, higher = more signal;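 note: score merges emission near 667 nm and signal to noise per printed spot across three slides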
[19] = target: Dickkopf-related protein 1 (Homo sapiens) (UniProt O94907); assay: small molecules binding DKK1 protein – biochemical, small-molecule microarray, 635 nm fluorescence scan, primary screen (AID 1106); conditions: higher = more signal;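 note: score merges emission near 667 nm with signal to noise over three replicate slides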
[20] = test system: Inhibin beta A chain (activin A); assay: small molecules binding activin A – biochemical, small-molecule microarray, 635 nm fluorescence scan, primary screen (AID 1107); conditions: INHBA, higher = more signal;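 note: mouse activin A protein probed at 4.33 µg/mL on printed slides; score merges bound-protein fluorescence near 667 nm with spot signal-to-noise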

Sequence of Torsin-1A-interacting protein 2 (Homo sapiens) (Q8NFQ8 whole entry, looked up): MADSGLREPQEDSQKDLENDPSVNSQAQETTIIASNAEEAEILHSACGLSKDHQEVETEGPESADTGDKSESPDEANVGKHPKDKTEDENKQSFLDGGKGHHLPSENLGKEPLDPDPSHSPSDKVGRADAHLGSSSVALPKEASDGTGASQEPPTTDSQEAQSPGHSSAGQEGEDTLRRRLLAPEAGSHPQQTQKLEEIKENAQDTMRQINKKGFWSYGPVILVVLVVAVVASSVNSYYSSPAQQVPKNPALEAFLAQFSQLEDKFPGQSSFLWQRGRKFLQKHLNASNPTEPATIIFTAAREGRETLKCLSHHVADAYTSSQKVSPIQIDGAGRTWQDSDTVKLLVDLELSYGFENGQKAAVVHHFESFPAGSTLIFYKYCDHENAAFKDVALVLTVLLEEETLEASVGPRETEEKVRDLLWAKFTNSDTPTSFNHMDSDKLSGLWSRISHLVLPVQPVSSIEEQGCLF
Sequence of Dickkopf-related protein 1 (Homo sapiens) (O94907 whole entry, looked up): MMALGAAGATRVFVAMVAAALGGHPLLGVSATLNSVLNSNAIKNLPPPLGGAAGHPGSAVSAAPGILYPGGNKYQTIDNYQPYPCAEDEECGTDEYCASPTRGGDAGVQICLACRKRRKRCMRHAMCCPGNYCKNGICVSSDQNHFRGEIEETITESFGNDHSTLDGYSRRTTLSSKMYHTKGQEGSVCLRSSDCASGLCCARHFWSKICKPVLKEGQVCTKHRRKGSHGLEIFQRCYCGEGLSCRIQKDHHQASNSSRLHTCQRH
Sequence of Follistatin-related protein 3 (Homo sapiens) (O95633 whole entry, looked up): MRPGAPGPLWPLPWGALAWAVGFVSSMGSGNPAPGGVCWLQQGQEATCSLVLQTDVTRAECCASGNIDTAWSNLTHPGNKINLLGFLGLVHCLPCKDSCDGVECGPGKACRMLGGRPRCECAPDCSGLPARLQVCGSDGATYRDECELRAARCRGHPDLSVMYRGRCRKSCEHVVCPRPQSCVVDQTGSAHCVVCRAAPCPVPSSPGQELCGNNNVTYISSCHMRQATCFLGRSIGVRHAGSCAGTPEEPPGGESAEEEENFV
Sequence of Neurogenic locus notch homolog protein 3 (Homo sapiens) (Q9UM47 whole entry, looked up): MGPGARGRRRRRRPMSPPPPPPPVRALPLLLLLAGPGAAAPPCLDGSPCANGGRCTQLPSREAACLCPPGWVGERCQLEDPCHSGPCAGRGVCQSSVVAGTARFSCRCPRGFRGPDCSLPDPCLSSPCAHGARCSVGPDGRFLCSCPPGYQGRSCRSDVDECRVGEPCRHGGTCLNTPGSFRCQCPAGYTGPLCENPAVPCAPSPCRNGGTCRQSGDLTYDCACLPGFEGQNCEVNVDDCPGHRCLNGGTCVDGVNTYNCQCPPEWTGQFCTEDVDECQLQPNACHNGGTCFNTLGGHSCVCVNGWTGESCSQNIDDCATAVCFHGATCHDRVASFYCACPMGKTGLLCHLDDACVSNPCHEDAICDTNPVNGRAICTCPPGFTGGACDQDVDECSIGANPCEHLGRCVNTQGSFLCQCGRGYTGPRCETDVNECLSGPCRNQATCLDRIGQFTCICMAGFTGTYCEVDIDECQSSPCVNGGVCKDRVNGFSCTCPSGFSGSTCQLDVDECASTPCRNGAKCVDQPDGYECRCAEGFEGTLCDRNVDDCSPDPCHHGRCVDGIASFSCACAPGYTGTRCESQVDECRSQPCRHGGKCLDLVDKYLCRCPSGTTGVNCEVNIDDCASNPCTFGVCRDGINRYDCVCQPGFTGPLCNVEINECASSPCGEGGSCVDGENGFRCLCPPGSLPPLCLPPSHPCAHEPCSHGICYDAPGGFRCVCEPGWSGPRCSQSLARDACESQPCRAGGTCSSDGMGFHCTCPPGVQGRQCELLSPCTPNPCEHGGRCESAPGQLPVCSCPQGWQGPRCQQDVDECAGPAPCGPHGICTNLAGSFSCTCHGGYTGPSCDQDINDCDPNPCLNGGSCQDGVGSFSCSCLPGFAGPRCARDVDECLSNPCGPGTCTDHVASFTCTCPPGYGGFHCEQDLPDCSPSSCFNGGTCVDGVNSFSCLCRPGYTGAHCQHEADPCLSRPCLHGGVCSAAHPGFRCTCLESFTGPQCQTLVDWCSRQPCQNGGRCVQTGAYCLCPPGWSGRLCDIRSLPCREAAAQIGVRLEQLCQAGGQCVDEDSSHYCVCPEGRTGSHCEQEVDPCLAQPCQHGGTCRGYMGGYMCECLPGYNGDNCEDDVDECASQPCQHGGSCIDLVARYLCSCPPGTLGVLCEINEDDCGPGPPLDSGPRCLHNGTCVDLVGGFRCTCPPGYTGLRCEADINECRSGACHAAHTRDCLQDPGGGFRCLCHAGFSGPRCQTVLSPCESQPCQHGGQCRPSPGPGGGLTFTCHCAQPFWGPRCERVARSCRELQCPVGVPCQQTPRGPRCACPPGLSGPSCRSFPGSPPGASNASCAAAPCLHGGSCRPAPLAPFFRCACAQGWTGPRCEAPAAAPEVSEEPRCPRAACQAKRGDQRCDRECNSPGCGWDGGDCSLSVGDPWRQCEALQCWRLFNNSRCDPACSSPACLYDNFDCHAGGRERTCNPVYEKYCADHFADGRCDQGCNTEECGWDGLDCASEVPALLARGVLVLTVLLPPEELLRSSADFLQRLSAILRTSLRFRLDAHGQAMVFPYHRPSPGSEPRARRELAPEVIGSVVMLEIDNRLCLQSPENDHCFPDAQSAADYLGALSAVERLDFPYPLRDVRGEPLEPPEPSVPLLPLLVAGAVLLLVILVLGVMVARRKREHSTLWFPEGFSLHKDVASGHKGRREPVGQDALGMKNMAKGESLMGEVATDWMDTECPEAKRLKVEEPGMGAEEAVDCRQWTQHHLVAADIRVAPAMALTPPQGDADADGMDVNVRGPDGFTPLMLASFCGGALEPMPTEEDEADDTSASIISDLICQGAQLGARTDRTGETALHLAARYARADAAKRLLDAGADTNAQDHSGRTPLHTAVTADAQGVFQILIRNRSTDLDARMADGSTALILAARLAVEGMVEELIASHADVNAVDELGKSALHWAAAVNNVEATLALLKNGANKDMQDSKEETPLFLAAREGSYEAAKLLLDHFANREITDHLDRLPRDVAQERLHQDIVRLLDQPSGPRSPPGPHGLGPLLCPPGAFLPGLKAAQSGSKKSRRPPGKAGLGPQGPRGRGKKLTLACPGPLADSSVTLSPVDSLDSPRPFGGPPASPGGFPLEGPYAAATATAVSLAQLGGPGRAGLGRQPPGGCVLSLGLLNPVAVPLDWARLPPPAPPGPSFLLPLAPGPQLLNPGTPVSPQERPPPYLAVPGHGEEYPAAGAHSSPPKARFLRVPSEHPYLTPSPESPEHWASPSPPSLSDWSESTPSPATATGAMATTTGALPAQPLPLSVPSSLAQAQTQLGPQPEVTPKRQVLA
Sequence of Epidermal growth factor receptor (Homo sapiens) (P00533 whole entry, looked up): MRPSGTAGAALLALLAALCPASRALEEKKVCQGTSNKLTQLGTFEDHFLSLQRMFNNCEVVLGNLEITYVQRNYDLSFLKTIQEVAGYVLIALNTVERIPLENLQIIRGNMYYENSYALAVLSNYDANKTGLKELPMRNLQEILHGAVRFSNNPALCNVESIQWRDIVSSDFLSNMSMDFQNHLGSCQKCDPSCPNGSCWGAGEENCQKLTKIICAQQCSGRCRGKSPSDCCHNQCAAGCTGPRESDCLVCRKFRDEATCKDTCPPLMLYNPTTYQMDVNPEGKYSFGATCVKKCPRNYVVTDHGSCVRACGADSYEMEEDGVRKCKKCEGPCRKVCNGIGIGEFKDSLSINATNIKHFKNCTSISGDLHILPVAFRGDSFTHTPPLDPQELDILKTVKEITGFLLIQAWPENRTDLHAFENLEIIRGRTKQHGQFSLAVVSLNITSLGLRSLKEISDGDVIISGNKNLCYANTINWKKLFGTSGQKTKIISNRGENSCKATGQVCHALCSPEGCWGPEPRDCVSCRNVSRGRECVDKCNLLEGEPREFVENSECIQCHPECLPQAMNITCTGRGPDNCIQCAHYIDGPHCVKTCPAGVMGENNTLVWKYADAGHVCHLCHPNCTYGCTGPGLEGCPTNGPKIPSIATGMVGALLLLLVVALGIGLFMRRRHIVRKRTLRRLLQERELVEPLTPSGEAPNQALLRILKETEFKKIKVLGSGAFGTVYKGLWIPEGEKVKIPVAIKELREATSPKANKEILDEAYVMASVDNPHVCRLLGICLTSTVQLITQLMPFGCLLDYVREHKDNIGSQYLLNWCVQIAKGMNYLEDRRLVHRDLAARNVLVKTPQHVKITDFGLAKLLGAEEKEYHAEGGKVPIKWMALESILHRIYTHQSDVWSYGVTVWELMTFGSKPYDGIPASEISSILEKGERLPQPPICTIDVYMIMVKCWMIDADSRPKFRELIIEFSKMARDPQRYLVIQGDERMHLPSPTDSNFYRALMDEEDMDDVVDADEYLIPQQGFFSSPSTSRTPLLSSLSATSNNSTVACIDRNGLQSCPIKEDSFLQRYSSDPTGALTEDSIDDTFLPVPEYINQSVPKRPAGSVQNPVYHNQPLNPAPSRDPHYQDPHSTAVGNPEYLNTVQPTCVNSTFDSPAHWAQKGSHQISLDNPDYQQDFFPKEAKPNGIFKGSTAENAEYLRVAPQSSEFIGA
Sequence of Fibroblast growth factor 10 (Homo sapiens) (O15520 whole entry, looked up): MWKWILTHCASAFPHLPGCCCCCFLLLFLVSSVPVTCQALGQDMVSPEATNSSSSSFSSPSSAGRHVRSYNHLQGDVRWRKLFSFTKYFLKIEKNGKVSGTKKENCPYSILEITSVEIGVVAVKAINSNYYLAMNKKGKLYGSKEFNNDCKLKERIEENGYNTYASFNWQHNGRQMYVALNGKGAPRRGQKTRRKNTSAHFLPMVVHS

CC(C)C[C@@H]1NC(=O)[C@@H]2C[C@H](C(=O)NCc3ccc(F)cc3)[C@H](c3ccc(O)cc3)N2C1=O
composite z-score [1]: 1.43 | z-score [2]: -0.472 (inactive) | z-score [3]: -0.352 (inactive) | z-score [4]: -0.427 (inactive) | composite z-score [5]: 2.96 | z-score [6]: 0.549 (inactive) | composite z-score [7]: 0.0137 | composite z-score [8]: 0.479 | composite z-score [9]: 0.365 | composite z-score [10]: -0.178 | composite z-score [11]: 1.03 | composite z-score [12]: 0.0289 | composite z-score [13]: -0.0756 | z-score [14]: -0.295 (inactive) | composite z-score [15]: 0.807 | composite z-score [16]: 0.819 | composite z-score [17]: 0.116 | composite z-score [18]: 0.111 | composite z-score [19]: 0.284 | composite z-score [20]: -0.445

O=C1c2ccccc2[C@](Cc2ccccc2I)(C(=O)NCC(F)(F)F)[C@H](c2ccc(CO)cc2)N1Cc1ccccc1
composite z-score [1]: 1.55 | z-score [2]: -0.943 (inactive) | z-score [3]: -0.732 (inactive) | z-score [4]: -0.666 (inactive) | composite z-score [5]: 2.45 | z-score [6]: 0.29 (inactive) | composite z-score [7]: -0.0907 | composite z-score [8]: 0.444 | composite z-score [9]: 1.16 | composite z-score [10]: -0.0679 | composite z-score [11]: 1.14 | composite z-score [12]: 0.0143 | composite z-score [13]: 0.296 | z-score [14]: -0.507 (inactive) | composite z-score [15]: 0.269 | composite z-score [16]: 0.848 | composite z-score [17]: -0.0654 | composite z-score [18]: 0.871 | composite z-score [19]: -0.316 | composite z-score [20]: 0.545

O=C1CSC(c2cccc([N+](=O)[O-])c2)N1c1ccccc1 (stereo not given)
composite z-score [1]: 0.0447 | z-score [2]: -0.0876 (inactive) | z-score [3]: 0.616 (inactive) | z-score [4]: 1.09 (inactive) | composite z-score [5]: 0.517 | z-score [6]: 0.666 (inactive) | composite z-score [7]: -0.0163 | composite z-score [8]: 0.36 | composite z-score [9]: 0.201 | composite z-score [10]: 0.0093 | composite z-score [11]: -0.125 | composite z-score [12]: 0.136 | composite z-score [13]: -0.342 | z-score [14]: 0.187 (inactive) | composite z-score [15]: 0.523 | composite z-score [16]: 0.401 | composite z-score [17]: 0.354 | composite z-score [18]: 0.404 | composite z-score [19]: 0.661 | composite z-score [20]: 0.154

O=C1C2C=CC(C(O)c3cccc4ccccc34)N(Nc3ccccc3)C2C(=O)N1c1ccccc1 (stereo not given)
composite z-score [1]: 1.56 | z-score [2]: 0.487 (inactive) | z-score [3]: -0.251 (inactive) | z-score [4]: -0.0667 (inactive) | composite z-score [5]: 3.16 | z-score [6]: -1.07 (inactive) | composite z-score [7]: 0.343 | composite z-score [8]: 0.428 | composite z-score [9]: 1.04 | composite z-score [10]: -0.0271 | composite z-score [11]: 1.54 | composite z-score [12]: 1.33 | composite z-score [13]: 0.945 | z-score [14]: -0.272 (inactive) | composite z-score [15]: 1.09 | composite z-score [16]: 1.28 | composite z-score [17]: 0.346 | composite z-score [18]: 1.43 | composite z-score [19]: 0.0156 | composite z-score [20]: 1.15

C#CCNS(=O)(=O)N(C)C
composite z-score [1]: 0.392 | z-score [2]: 1.24 (inactive) | z-score [3]: 0.783 (inactive) | z-score [4]: 0.689 (inactive) | composite z-score [5]: 0.43 | z-score [6]: 0.663 (inactive) | composite z-score [7]: -0.139 | composite z-score [8]: 0.4 | composite z-score [9]: 0.579 | composite z-score [10]: -0.054 | composite z-score [11]: 0.365 | composite z-score [12]: -0.0521 | composite z-score [13]: -0.55 | z-score [14]: 0.0242 (inactive) | composite z-score [15]: 0.296 | composite z-score [16]: 0.642 | composite z-score [17]: 0.469 | composite z-score [18]: 0.31 | composite z-score [19]: 0.216 | composite z-score [20]: -0.128

COC(=O)c1ccc(OC)c(/C=C\CC(CCc2ccccc2)OC(=O)c2ccncc2)c1 (stereo not given)
composite z-score [1]: -0.0105 | z-score [2]: -0.272 (inactive) | z-score [3]: -1.34 (inactive) | z-score [4]: 3.39 (inactive) | composite z-score [5]: 0.673 | z-score [6]: 0.162 (inactive) | composite z-score [7]: 0.0224 | composite z-score [8]: 1.88 | composite z-score [9]: -0.169 | composite z-score [10]: -0.195 | composite z-score [11]: -0.734 | composite z-score [12]: -0.264 | composite z-score [13]: 0.705 | z-score [14]: -0.387 (inactive) | composite z-score [15]: 0.253 | composite z-score [16]: -0.453 | composite z-score [17]: 0.651 | composite z-score [18]: 1.37 | composite z-score [19]: 0.697 | composite z-score [20]: 1.81

COc1ccc([Si](C)(C)[C@@H]2[C@@H](CCO)O[C@]3(C(=O)N(Cc4ccccc4)c4ccc(N5CCCCC5=O)cc43)[C@H]2C)cc1
composite z-score [1]: 1.56 | z-score [2]: 3.43 (inactive) | z-score [3]: -0.536 (inactive) | z-score [4]: 4.86 (inactive) | composite z-score [5]: 2.06 | z-score [6]: 2.63 (inactive) | composite z-score [7]: -0.0151 | composite z-score [8]: 0.901 | composite z-score [9]: 1.11 | composite z-score [10]: -0.0828 | composite z-score [11]: 0.883 | composite z-score [12]: -0.107 | composite z-score [13]: -0.0137 | z-score [14]: -4.14 (inactive) | composite z-score [15]: 0.959 | composite z-score [16]: 1.1 | composite z-score [17]: 0.197 | composite z-score [18]: 0.962 | composite z-score [19]: 0.218 | composite z-score [20]: 0.796

C[N+](C)(C)CCCC[C@@H]1NC(=O)[C@@H]2C[C@H](C(=O)O)[C@H](c3cccc(OCCO)c3)N2C1=O
composite z-score [1]: 0.583 | z-score [2]: 0.852 (inactive) | z-score [3]: -1.13 (inactive) | z-score [4]: 0.167 (inactive) | composite z-score [5]: 0.423 | z-score [6]: 0.817 (inactive) | composite z-score [7]: -0.175 | composite z-score [8]: 0.601 | composite z-score [9]: -0.78 | composite z-score [10]: -0.175 | composite z-score [11]: 1.53 | composite z-score [12]: -0.066 | composite z-score [13]: 0.667 | z-score [14]: -0.11 (inactive) | composite z-score [15]: 0.11 | composite z-score [16]: -0.144 | composite z-score [17]: -0.188 | composite z-score [18]: -0.492 | composite z-score [19]: 0.503 | composite z-score [20]: 0.146

[N-]=[N+]=Nc1ccccc1[C@H]1OC(c2ccc(OCCCO)cc2)=N[C@@]1(Cc1ccccc1)C(=O)NCc1ccccc1
composite z-score [1]: 1.57 | z-score [2]: -2.78 (inactive) | z-score [3]: -2.1 (inactive) | z-score [4]: 1.12 (inactive) | composite z-score [5]: 2.79 | z-score [6]: 1.81 (inactive) | composite z-score [7]: -0.0192 | composite z-score [8]: 0.641 | composite z-score [9]: 1.04 | composite z-score [10]: -0.0066 | composite z-score [11]: 0.427 | composite z-score [12]: 0.243 | composite z-score [13]: 0.712 | z-score [14]: -1.72 (inactive) | composite z-score [15]: 0.776 | composite z-score [16]: 1.12 | composite z-score [17]: -0.0565 | composite z-score [18]: 0.643 | composite z-score [19]: 0.865 | composite z-score [20]: 0.774
